# Measurements from PubChem BioAssay (Tox21).
# Results filed as inconclusive are left out. The source made the active and inactive calls. Calls come from the whole dose curve; as a rule, active = well fitted inhibition curve with a large enough effect in the repeat runs; inconclusive = weak or mixed curves; inactive = no such curve, though single readings can be large or run the other way.
# Molecular target: Cytochrome P450 2D6 (Homo sapiens) (UniProt P10635)
# Assay: Cytochrome P450 Family 2 Subfamily D Member 6 (CYP2D6) small molecule antagonists: luciferase reporter qHTS assay (AID 1671196); note: nearly all actives have a fitted effect of over 50% in size
# Settings: P450-Glo CYP2D6 enzyme assay, luciferin luminescence, 1 h; series mostly up to 115 µM; activity change, negative = inhibition: at the top concentration
# Procedure, shortened: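 Luminogenic proluciferin substrate, CYP2D6 enzyme; 10 min RT preincubation with compound, NADPH regeneration system added, 1 h RT. Stop/detection reagent, 20 min RT, luminescence read (RLU). Signal proportional to CYP activity.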
# % is set by controls: 0 for no effect and ±100 for the full control effect; potency is the fitted concentration of half-maximal effect.
# Cytochrome P450 2D6 (Homo sapiens), sequence (P10635 whole entry, looked up): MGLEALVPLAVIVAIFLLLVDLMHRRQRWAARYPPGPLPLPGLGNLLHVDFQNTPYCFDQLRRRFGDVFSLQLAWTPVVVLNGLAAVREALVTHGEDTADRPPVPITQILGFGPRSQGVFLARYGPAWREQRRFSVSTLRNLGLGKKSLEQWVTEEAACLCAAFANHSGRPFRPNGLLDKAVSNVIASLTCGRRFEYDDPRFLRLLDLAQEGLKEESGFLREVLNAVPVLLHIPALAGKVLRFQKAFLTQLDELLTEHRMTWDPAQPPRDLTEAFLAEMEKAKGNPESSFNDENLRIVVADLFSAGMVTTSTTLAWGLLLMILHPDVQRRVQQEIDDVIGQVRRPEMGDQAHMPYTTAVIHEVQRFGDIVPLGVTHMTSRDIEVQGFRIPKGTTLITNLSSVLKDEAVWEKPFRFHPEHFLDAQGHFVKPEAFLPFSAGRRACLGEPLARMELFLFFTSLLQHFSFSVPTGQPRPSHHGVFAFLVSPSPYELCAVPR
Structure (SMILES),Potency,"activity change, negative = inhibition"
Clc1nc(C(Cl)(Cl)Cl)c(Cl)c(Cl)c1Cl,31.7 µM (active),
CCOc1ccc([N+](=O)[O-])cc1,80.9 µM (active),
c1ccc2cc3c4ccccc4c4ccccc4c3cc2c1,,-16.3% (inactive)
C=C1C(CCl)(CCl)C2(Cl)C(Cl)C(Cl)C1(Cl)C2(Cl)Cl (stereo unspecified),44.3 µM (active),
O=C(Nc1ccccc1)c1cc(Cl)ccc1O,39.9 µM (active),
CC(Cc1ccc(O)c(O)c1)C(C)Cc1ccc(O)c(O)c1 (stereo unspecified),,-17% (inactive)
NCc1cccc(C2CCN(C(=O)c3ccc(C#Cc4ccccc4F)o3)CC2)c1,20 µM (active),
CCCCCCCCCCCCCCCCCCNC(=O)OC1CCN(C(=O)OC[C@H](COC(=O)N(Cc2cccc[n+]2CC)C(=O)c2ccccc2OC)OC)CC1,27.5 µM (active),
c1ccc(-c2ccc(C(c3ccccc3)n3ccnc3)cc2)cc1 (stereo unspecified),1.55 µM (active),
CC(C)(c1ccc(Oc2ccc(N)cc2)cc1)c1ccc(Oc2ccc(N)cc2)cc1,,-13.2% (inactive)
O=[N+]([O-])c1ccc(O)c2ncccc12,,-16.4% [at 53 µM] (inactive)
c1ccc2c(c1)-c1ccc3ccc4cccc5cc-2c1c3c45,,-7.58% [at 53 µM] (inactive)
O=C1CCC/C=C\CCCCCCCCCC1,,-13% (inactive)
O[Si](c1ccccc1)(c1ccccc1)c1ccccc1,,-22.3% (inactive)

# Molecular target: Cytochrome P450 2C19 (Homo sapiens) (UniProt P33261)
# Sequence (P33261 whole entry, looked up): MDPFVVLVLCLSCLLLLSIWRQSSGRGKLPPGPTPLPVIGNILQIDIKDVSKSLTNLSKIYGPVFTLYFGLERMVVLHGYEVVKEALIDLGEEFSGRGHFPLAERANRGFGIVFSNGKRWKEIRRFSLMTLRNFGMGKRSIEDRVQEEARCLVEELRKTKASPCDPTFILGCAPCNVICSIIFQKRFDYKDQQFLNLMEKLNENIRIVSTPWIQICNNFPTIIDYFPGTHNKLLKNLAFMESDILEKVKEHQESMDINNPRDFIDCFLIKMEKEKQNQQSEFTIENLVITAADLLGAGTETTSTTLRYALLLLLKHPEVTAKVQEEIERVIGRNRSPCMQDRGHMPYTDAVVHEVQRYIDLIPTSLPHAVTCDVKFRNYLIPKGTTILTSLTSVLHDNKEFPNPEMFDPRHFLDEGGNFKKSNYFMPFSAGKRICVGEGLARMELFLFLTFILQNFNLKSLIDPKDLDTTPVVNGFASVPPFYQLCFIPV
# Assay: Cytochrome P450 Family 2 Subfamily C Member 19 (CYP2C19) small molecule antagonists: luciferase reporter qHTS assay (AID 1671197); note: nearly all actives have a fitted effect of over 65% in size
# Settings: P450-Glo CYP2C19 enzyme, luciferin luminescence, 1 h; series mostly up to 115 µM; activity change, negative = inhibition: at the top concentration
# Procedure, shortened: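 Enzyme-substrate mix with proluciferin substrate (P450-Glo CYP2C19 system) preincubated with compounds 10 min at room temperature; NADPH regeneration solution added, 37C for 1 h; detection reagent stops reaction, luminescence read after 20 min. Ketoconazole positive control.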
Structure (SMILES),Potency,"activity change, negative = inhibition"
C=C1C(CCl)(CCl)C2(Cl)C(Cl)C(Cl)C1(Cl)C2(Cl)Cl (stereo unspecified),1.76 µM (active),
CC(Cc1ccc(O)c(O)c1)C(C)Cc1ccc(O)c(O)c1 (stereo unspecified),35.6 µM (active),
NCc1cccc(C2CCN(C(=O)c3ccc(C#Cc4ccccc4F)o3)CC2)c1,2 µM (active),
CC(C)(c1ccc(Oc2ccc(N)cc2)cc1)c1ccc(Oc2ccc(N)cc2)cc1,7.96 µM (active),
O=[N+]([O-])c1ccc(O)c2ncccc12,,46.1% [at 52.9 µM] (inactive)
c1ccc2c(c1)-c1ccc3ccc4cccc5cc-2c1c3c45,,-10.1% [at 52.9 µM] (inactive)
O=S(=O)(c1ccc(OCc2ccccc2)cc1)c1ccccc1O,6.33 µM (active),
O[Si](c1ccccc1)(c1ccccc1)c1ccccc1,0.502 µM (active),

# Molecular target: Cytochrome P450 2C9 (Homo sapiens) (UniProt P11712)
# Sequence (P11712 whole entry, looked up): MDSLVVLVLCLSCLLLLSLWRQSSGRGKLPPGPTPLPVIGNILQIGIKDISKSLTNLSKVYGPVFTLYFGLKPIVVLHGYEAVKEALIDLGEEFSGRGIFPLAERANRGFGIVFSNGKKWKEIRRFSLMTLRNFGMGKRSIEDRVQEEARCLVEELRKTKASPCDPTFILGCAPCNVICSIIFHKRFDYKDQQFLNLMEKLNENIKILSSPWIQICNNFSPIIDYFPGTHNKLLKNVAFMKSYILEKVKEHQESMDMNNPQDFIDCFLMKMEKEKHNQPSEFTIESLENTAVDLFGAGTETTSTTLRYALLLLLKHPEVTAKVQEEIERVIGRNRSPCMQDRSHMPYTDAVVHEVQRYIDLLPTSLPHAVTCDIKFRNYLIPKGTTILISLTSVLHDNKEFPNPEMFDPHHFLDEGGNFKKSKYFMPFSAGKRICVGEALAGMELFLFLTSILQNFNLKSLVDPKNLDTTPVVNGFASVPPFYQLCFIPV
# Assay: Cytochrome P450 Family 2 Subfamily C Member 9 (CYP2C9) small molecule antagonists: luciferase reporter qHTS assay (AID 1671198); note: nearly all actives have a fitted effect of over 50% in size
# Settings: P450-Glo CYP2C9 enzyme assay, luciferin luminescence; series mostly up to 115 µM; activity change, negative = inhibition: at the top concentration
# Procedure, shortened: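 P450-Glo proluciferin substrate with CYP2C9 enzyme; 10 min RT preincubation, then NADPH regeneration 1 h at 37C; luciferin detection reagent 20 min RT, luminescence in relative luminescence units.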
Structure (SMILES),Potency,"activity change, negative = inhibition"
Clc1nc(C(Cl)(Cl)Cl)c(Cl)c(Cl)c1Cl,35.6 µM (active),
CCOc1ccc([N+](=O)[O-])cc1,16.1 µM (active),
c1ccc2cc3c4ccccc4c4ccccc4c3cc2c1,,-18.5% (inactive)
C=C1C(CCl)(CCl)C2(Cl)C(Cl)C(Cl)C1(Cl)C2(Cl)Cl (stereo unspecified),15.7 µM (active),
O=C(Nc1ccccc1)c1cc(Cl)ccc1O,17.8 µM (active),
CC(Cc1ccc(O)c(O)c1)C(C)Cc1ccc(O)c(O)c1 (stereo unspecified),12.6 µM (active),
NCc1cccc(C2CCN(C(=O)c3ccc(C#Cc4ccccc4F)o3)CC2)c1,0.071 µM (active),
CCCCCCCCCCCCCCCCCCNC(=O)OC1CCN(C(=O)OC[C@H](COC(=O)N(Cc2cccc[n+]2CC)C(=O)c2ccccc2OC)OC)CC1,30.9 µM (active),
c1ccc(-c2ccc(C(c3ccccc3)n3ccnc3)cc2)cc1 (stereo unspecified),0.219 µM (active),
CC(C)(c1ccc(Oc2ccc(N)cc2)cc1)c1ccc(Oc2ccc(N)cc2)cc1,2.52 µM (active),
CCCCCCCC/C=C\CCCCCCCC(=O)N(CCO)CCO,14.1 µM (active),
O=[N+]([O-])c1ccc(O)c2ncccc12,38.9 µM (active),
O=S(=O)(c1ccc(OCc2ccccc2)cc1)c1ccccc1O,39.9 µM (active),
O[Si](c1ccccc1)(c1ccccc1)c1ccccc1,0.564 µM (active),
